# Measurements reported in publication PMC4336329 (PLoS ONE, 2015).
# Among all 310,000 compounds or so, about 14,000 (4.5%) showed an effect of 50% or more. Effects have a minus sign here. This is one part of a sample in which strong results are shown more often than they occur.
# Biological target: human ether-à-go-go-related gene (hERG) potassium channel (human, UniProt Q12809)
# Assay: primary screen, population patch clamp on CHO cells stably expressing hERG; higher = less effect of the substance
# 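Also: peak tail current of the secondary pulse compared with the same well before compound.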
# Chain of human ether-à-go-go-related gene (hERG) potassium channel (Q12809 whole entry, looked up): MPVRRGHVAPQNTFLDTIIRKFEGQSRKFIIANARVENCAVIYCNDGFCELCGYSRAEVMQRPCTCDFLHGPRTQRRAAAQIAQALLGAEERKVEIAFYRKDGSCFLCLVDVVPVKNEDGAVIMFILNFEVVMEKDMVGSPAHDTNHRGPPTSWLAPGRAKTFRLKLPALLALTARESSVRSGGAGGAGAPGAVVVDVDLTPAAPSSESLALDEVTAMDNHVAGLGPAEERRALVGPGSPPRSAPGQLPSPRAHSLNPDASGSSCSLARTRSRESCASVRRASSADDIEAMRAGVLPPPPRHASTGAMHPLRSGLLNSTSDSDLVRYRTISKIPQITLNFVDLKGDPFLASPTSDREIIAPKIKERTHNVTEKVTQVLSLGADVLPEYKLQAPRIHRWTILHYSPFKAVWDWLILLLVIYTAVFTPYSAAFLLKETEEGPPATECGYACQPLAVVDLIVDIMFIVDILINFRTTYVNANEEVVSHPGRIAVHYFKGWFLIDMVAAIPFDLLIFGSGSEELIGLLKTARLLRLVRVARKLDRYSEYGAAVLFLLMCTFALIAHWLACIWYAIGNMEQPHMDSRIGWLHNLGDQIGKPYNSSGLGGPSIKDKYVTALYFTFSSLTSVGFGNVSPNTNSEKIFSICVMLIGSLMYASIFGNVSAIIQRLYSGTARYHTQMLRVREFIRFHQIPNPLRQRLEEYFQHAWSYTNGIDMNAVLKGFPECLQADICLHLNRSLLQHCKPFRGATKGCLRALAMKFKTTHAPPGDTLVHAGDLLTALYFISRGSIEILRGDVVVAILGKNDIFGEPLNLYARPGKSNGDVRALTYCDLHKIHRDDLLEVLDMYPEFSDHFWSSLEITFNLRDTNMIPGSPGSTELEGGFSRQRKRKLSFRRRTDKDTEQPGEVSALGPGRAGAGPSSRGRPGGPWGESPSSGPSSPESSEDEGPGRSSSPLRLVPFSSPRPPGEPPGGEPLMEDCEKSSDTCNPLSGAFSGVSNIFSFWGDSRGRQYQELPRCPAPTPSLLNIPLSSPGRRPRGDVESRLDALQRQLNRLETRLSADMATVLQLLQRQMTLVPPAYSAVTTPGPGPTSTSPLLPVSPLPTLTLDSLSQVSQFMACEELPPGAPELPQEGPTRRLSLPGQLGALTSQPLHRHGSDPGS
row,SMILES,"hERG current change (%, negative = inhibition) at 10uM [%]"
1,Cc1cc(C)n2nc(CC(=O)NCc3ccc(F)cc3)nc2n1,-0.0725
2,C/C(=N\NC(=O)C1CCCC1)c1ccc(Cl)c(Cl)c1,13.7
3,CCCCN(CCCNC(=O)C1CCN(C(=O)c2cc3sccc3n2C)CC1)Cc1ccccc1,-60.8
4,CCc1ccc(NC(=O)NCC2CCN(c3ccc(OC)cc3)C2)cc1 (stereo not shown),-6.79
5,Cc1cc(C(=O)NNC(=O)c2cccc([N+](=O)[O-])c2)n[nH]1,18.9
6,CC1(C)CC2CC(C)(CN2C(=O)C23CCC(C)(C(=O)O2)C3(C)C)C1 (stereo not shown),-8.69
7,COc1cccc(N2CCN(C(=O)CCSCc3ccccc3F)CC2)c1,-57.9
8,Cc1c(C(C)C)c(=O)n(-c2ccc(S(=O)(=O)N3CCOCC3)cc2)n1C,17.4
9,CCOc1ccc(NC(=O)N2CCC(n3nnc4ccccc43)CC2)cc1,-15.4
10,CC(C)(Oc1ccc(Cl)cc1)C(=O)NCC(c1ccco1)N1CCCCC1 (stereo not shown),-20.2
11,COc1ccc(-c2cc(C3CCN(c4ncccc4[N+](=O)[O-])CC3)[nH]n2)cc1,-5.85
12,Cn1c(=O)c2c(nc(NCCCO)n2C/C=C/c2ccccc2)n(C)c1=O,-21
13,COc1ccc(CN(C)Cc2ccccc2)c(OC)c1OC,-16.9
14,CCCCCCSc1ccc([C@H]2N[C@@](Cc3ccccc3)(C(=O)OC)[C@H]3C(=O)N(C)C(=O)[C@@H]23)cc1OC.O=C(O)C(F)(F)F,5.93
15,C[C@@H]1C=C[C@](Cc2ccccc2)(C(=O)NCCc2c[nH]c3ccccc23)N1C(=O)c1ccccc1,-7.94
16,CC1CCc2sc(C(=O)NCCCn3ccnc3)cc2C1 (stereo not shown),-1.07
17,CCCNC(=O)CCc1c(C)nc2c(c(C)nn2-c2ccccc2)c1C,0.304
18,C/C(N)=C(/C#N)C(=O)CSc1nn(-c2ccc(Cl)cc2)c(=S)s1,12.9
19,CCCN(CC#CC(O)(c1ccccc1)c1cccnc1)CCC (stereo not shown),-37.3
20,CCc1c(C)nc2ncnn2c1N1CCN(S(=O)(=O)c2ccc(OC)cc2)CC1,-36
21,COc1cc(OC)c(C2=NOC(C(=O)O)C2)cc1Cl (stereo not shown),5.14
22,O=C(C1CCN(S(=O)(=O)c2ccc(F)cc2)CC1)N1CCOCC1,15.3

row,SMILES,"hERG current change (%, negative = inhibition) at 10uM [%]"
1,Cc1nn(CC(=O)NCCCN2CCN(C)CC2)c(=O)c2cc(-c3ccccc3)nn12,0.586
2,CC(=O)Nc1ccc(SC[C@H](CC(C)C)N2CCN(CC(C)C)CCC2=O)cc1,-28.1
3,COc1ccc(-c2cn3c(C)c(C(=O)N4CCN(c5ccccc5F)CC4)sc3n2)cc1,-29.8
4,COc1cccc(CC(=O)OCC(=O)N2CCN(c3ccc(F)cc3)CC2)c1,-60.6
5,COc1ccc(S(=O)(=O)N2CCOCC2)cc1NC(=O)CSc1ncnc2ccccc12,-50.4
6,O=C(N/N=C/c1ccccc1OCc1ccccc1)c1cccs1,5.13
7,CCN1CC(CN(C)Cc2nc(-c3ccc(C(F)(F)F)cc3)oc2C)CC1=O (stereo not shown),-51.5
8,COc1ccc(/C=C/C(=O)NCC(=O)N/N=C/c2cccs2)cc1,0.0661
9,COc1cc(CCC(=O)Nc2nccs2)cc(OC)c1OC,3.1
10,Cc1cc([N+](=O)[O-])ccc1NC(=O)CN1CCN(Cc2ccccc2)CC1,-73.9
11,Cc1c(C)c(C)c2[nH]c(=S)[nH]c2c1C,24.9
12,Cc1c(CCO)sc[n+]1CC(=O)OCCC12CC3CC(CC(C3)C1)C2.[Cl-],11.8
13,COCc1c(C(=O)N2CCN(S(=O)(=O)c3ccccc3Cl)CC2)oc2ccccc12,-13.9
14,Cc1ccc(-c2cc(C(=O)N3CCN(c4ccc(F)cc4)CC3)c3ccccc3n2)o1,-35.7
15,O=C(COC(=O)/C=C/c1ccc(S(=O)(=O)N2CCOCC2)cc1)NC1CCCCCCC1,32.2
16,Cc1[nH]n(-c2ccc([N+](=O)[O-])cc2)c(=O)c1C=NCCN1CCN(C(=O)c2ccccc2)CC1,-71.6
17,Cc1c(Cc2ccccc2)c(NCCN(C)C)n2c(nc3ccccc32)c1C#N,-32.4
18,COC(=O)C(C)n1cnc2c(nnn2-c2ccc(C)cc2)c1=O (stereo not shown),-10.6
19,C/C(=N\NC(=O)c1cccs1)C(C)(C)C,5.21
20,COc1ccc(-c2nc3c(n2O)CCc2c-3no[n+]2[O-])cc1,10.6
21,CCOc1ccc(C(=O)C2CCN(CC(=O)Nc3nccs3)CC2)cc1,-68.3
22,Cc1ccc(C(=O)Nc2ccc3c(c2)OCO3)cc1Cl,19.7

row,SMILES,"hERG current change (%, negative = inhibition) at 10uM [%]"
1,CCOC(=O)C1CCN(C(=O)COC(=O)CSc2ccc([N+](=O)[O-])cc2)CC1,-39.5
2,COc1cccc(CC2(CO)CCCN(Cc3cn(C)c4ccccc34)C2)c1 (stereo not shown),-77.9
3,COc1cc(NC(=O)C2CCCN(c3ncnc4c3nc3n4CCCCC3)C2)cc(OC)c1OC (stereo not shown),-6.46
4,Cc1nc2ncnn2c(C)c1CCC(=O)N1CCOCC1,1.89
5,O=C(CC1C(=O)NCCN1Cc1ccc(F)c(F)c1)NCCCn1ccnc1 (stereo not shown),19
6,COC(=O)N/N=C(\C)c1ccc(C)c([N+](=O)[O-])c1,-0.21
7,CCc1nc(CN2CCN(Cc3ccc(F)c(F)c3)C(CCO)C2)c(C)[nH]1 (stereo not shown),14.2
8,Cc1ccc(NCC(O)C(O)C(O)CO)cc1C (stereo not shown),14.9
9,C=CCn1c(Cc2ccccc2)nc2c(cnn2-c2ccccc2)c1=O,-34.8
10,Cc1cc(N2CCN(c3cccc(C(F)(F)F)c3)CC2)n2nc(C)nc2n1,-61.9
11,Cc1cccc(NC(=O)CN2CCN(C(=O)c3cccc(-n4cnnn4)c3)CC2)c1C,-41.5
12,O=[N+]([O-])c1ccccc1/C=C/C=N/n1c(-c2ccc(Cl)cc2)n[nH]c1=S,17.5
13,Cc1ccc(N(C)S(=O)(=O)c2ccc3[nH]cc(C(=O)NCCCN4CCOCC4)c(=O)c3c2)cc1C,-16.5
14,CCN(CC)CCNC(=O)c1cc2c(s1)-c1ccccc1SC2,-77.8
15,CCOC(=O)c1c(NC(C)=O)sc2c(O)cccc12,2.36
16,O=C(CCCC(=O)OCC(F)(F)C(F)F)Nc1ccccc1F,14.8
17,Br.COc1ccc(Nc2nc(-c3sc(NC(C)=O)nc3C)cs2)cc1,3.32
18,COC(=O)c1ccc(NC(=O)CCc2nnc3ccc(NCc4ccco4)nn23)cc1,18.4
19,COCCCn1c(SCC(=O)NC2CCCCC2)nnc1-c1ccco1,-3.26
20,COc1ccc(CNC(=O)C2CCN(c3nccs3)CC2)cc1,-31.8
21,O=C(Nc1ccc2c(c1)OCCO2)C1CCC1,7.7
22,CC(C)C(CCNC(=O)CC(Cc1ccccc1)c1ccco1)c1ccco1 (stereo not shown),-20

row,SMILES,"hERG current change (%, negative = inhibition) at 10uM [%]"
1,COc1ccc(C)cc1S(=O)(=O)Nc1ccc(F)cc1,-1.24
2,Cc1nc2nc(C)c(CCC(=O)N3CCc4ccccc43)c(C)n2n1,-63.5
3,CC(=O)c1c(C)oc2c1cc(NS(=O)(=O)c1ccc(C(=O)O)cc1)c1ccccc12,14.3
4,O=C(c1ccc(CS(=O)Cc2ccc(Cl)cc2)o1)N1CCN(c2ccccn2)CC1 (stereo not shown),-61.2
5,CCOC(=O)Cn1c(CN2CCOCC2)nc2c1c(=O)[nH]c(=O)n2C,7.2
6,CN(CC(=O)Nc1ccc(F)c(F)c1F)C(=O)c1ccc(-n2cncn2)c([N+](=O)[O-])c1,-40.6
7,Cc1ccc(-n2[nH]c(C)c(/C=N/Nc3ccc([N+](=O)[O-])cc3[N+](=O)[O-])c2=O)cc1,23.9
8,O=C(Nn1cnc2ccccc2c1=O)c1ccccc1,12.7
9,Cc1cc(C)nc(-n2nc(C)c(Sc3ccc(F)cc3)c2N)n1,-61.7
10,Cc1ccccc1N=C/C=C1\N(C)c2ccccc2C1(C)C,-70.7
11,CCN(Cc1ccccc1)C(=O)CCS(=O)(=O)c1ccc2c(c1)n(C)c(=O)c(=O)n2C,-15
12,CN1CCN(C(c2ccc(Cl)cc2)c2cc(Cl)c3cccnc3c2O)CC1 (stereo not shown),7.12
13,Cc1c(NC(=O)CSc2nnnn2-c2ccc(C(=O)O)cc2)c(=O)n(-c2ccccc2)n1C,20.8
14,COc1ccc(-c2cn(-c3ccc(SC(F)F)cc3)c3[n+]2CCC3)cc1OC.[Br-],-62.4
15,COc1ccc(C2=NN(C(=O)CCC(=O)O)C(c3ccc(Br)cc3)C2)cc1 (stereo not shown),29.9
16,COc1ccc2nc(C)cc(N/N=C/c3ccc(F)cc3)c2c1,0.337
17,O=C(CO)N/N=C/c1ccccc1F,19.1
18,CCOC(=O)c1c(NC(=S)Nc2ccccc2)sc2c1CCCCC2,17.3
19,Cc1nc(CNC(=O)CC2C(=O)NCCN2Cc2ccc(F)cc2)cs1 (stereo not shown),11.9
